Measurements from PubChem BioAssay (NCI).
This is part of a sample that, as a whole, favours compounds with a hit. Of some 83,000 tested, about 20% had one in any assay.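 Testing used 96-well plates and a 48-hour single-concentration exposure. Example: -40 means 40% of the starting cells died.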 Active and inactive are the calls of the source. How the source made its calls: active means growth percent below 10; inactive means the rest.

Columns and labels:
Assay in all cases: NCI-60 one-dose screen, 48 h (100 = growth as untreated, 0 = no growth, -100 = all killed)
Conditions in all cases: 10 µM unless noted
DU-145 prostate = system: DU-145 prostate
K-562 leukemia = system: K-562 leukemia
MALME-3M melanoma = system: MALME-3M melanoma
MDA-MB-231 breast = system: MDA-MB-231 breast
RXF 393 renal = system: RXF 393 renal
SF-268 CNS = system: SF-268 CNS
SF-295 CNS = system: SF-295 CNS
SF-539 CNS = system: SF-539 CNS
UACC-257 melanoma = system: UACC-257 melanoma
M14 melanoma = system: M14 melanoma
HT29 colon = system: HT29 colon
SNB-75 CNS = system: SNB-75 CNS
SNB-19 CNS = system: SNB-19 CNS
U251 CNS = system: U251 CNS
PC-3 prostate = system: PC-3 prostate
SK-MEL-5 melanoma = system: SK-MEL-5 melanoma
UACC-62 melanoma = system: UACC-62 melanoma
LOX IMVI melanoma = system: LOX IMVI melanoma
SK-MEL-28 melanoma = system: SK-MEL-28 melanoma

Measured: growth

NC1=NCc2nc3ccccc3c(=O)n2C1
inactive: DU-145 prostate 113% | K-562 leukemia 87.3% | MALME-3M melanoma 104% | MDA-MB-231 breast 85.7% | RXF 393 renal 91.4% | SF-268 CNS 112% | SF-295 CNS 96.1% | SF-539 CNS 107% | UACC-257 melanoma 95.1% | M14 melanoma 102% | HT29 colon 103% | SNB-75 CNS 98.6% | SNB-19 CNS 106% | U251 CNS 103% | PC-3 prostate 112% | SK-MEL-5 melanoma 107% | UACC-62 melanoma 92.3% | LOX IMVI melanoma 99.3% | SK-MEL-28 melanoma 117%

O=C(Nc1cccc(C(F)(F)F)c1)Nc1cccc(C(F)(F)F)c1
inactive: DU-145 prostate 25% | K-562 leukemia 11.5% | RXF 393 renal 22.7% | SF-268 CNS 22.7% | SF-539 CNS 19.5% | M14 melanoma 13% | SNB-75 CNS 11.1% | SNB-19 CNS 10.7% | SK-MEL-28 melanoma 26.8%
active: MALME-3M melanoma -17.1% | MDA-MB-231 breast -34.8% | SF-295 CNS 4.86% | UACC-257 melanoma -32.9% | HT29 colon 3.56% | U251 CNS -15.3% | PC-3 prostate 6.31% | SK-MEL-5 melanoma -72.5% | LOX IMVI melanoma 8.64%

O=C(/C=C/c1c(Cl)nc2sccn12)c1nccs1
inactive: DU-145 prostate 112% | K-562 leukemia 84.3% | MALME-3M melanoma 108% | MDA-MB-231 breast 95.8% | RXF 393 renal 70.7% | SF-268 CNS 84.8% | SF-295 CNS 110% | SF-539 CNS 106% | UACC-257 melanoma 81% | M14 melanoma 93.9% | SNB-75 CNS 67.1% | SNB-19 CNS 102% | U251 CNS 91.6% | PC-3 prostate 91.1% | SK-MEL-5 melanoma 95.6% | UACC-62 melanoma 89.7% | LOX IMVI melanoma 89.1% | SK-MEL-28 melanoma 104%

Cn1cc(-c2csc(-c3ccccc3)n2)c2cccnc21
active: DU-145 prostate -61.4% [100 µM] | K-562 leukemia 1.43% [100 µM] | MALME-3M melanoma -44.2% [100 µM] | MDA-MB-231 breast -42.7% [100 µM] | RXF 393 renal -37.4% [100 µM] | SF-268 CNS -18.3% [100 µM] | SF-295 CNS -47.2% [100 µM] | SF-539 CNS -71% [100 µM] | UACC-257 melanoma -27.7% [100 µM] | M14 melanoma -76.6% [100 µM] | HT29 colon -67.5% [100 µM] | SNB-75 CNS -15.9% [100 µM] | SNB-19 CNS -50.2% [100 µM] | U251 CNS -33.8% [100 µM] | PC-3 prostate -16.9% [100 µM] | SK-MEL-5 melanoma -83.2% [100 µM] | UACC-62 melanoma -62.7% [100 µM] | LOX IMVI melanoma -54.3% [100 µM] | SK-MEL-28 melanoma -57.4% [100 µM]

COC(=O)[C@]12CC[C@@H](C)[C@H](C)[C@@H]1C1=CC[C@@H]3[C@@]4(C)C(C=O)=C[C@@](C)(COC(C)=O)[C@@H]4C(=O)C[C@@]3(C)[C@]1(C)CC2
inactive: DU-145 prostate 42.6% | K-562 leukemia 24.3% | MALME-3M melanoma 65.7% | MDA-MB-231 breast 46.8% | RXF 393 renal 55.8% | SF-268 CNS 42.2% | SF-295 CNS 32.1% | SF-539 CNS 53.7% | UACC-257 melanoma 37.8% | M14 melanoma 19.5% | HT29 colon 23.8% | SNB-75 CNS 33.5% | SNB-19 CNS 37.4% | U251 CNS 27.1% | PC-3 prostate 13.3% | SK-MEL-5 melanoma 51.9% | UACC-62 melanoma 42.1% | LOX IMVI melanoma 33.5% | SK-MEL-28 melanoma 65.5%

CCOC(=O)c1csc(NC(=O)COc2cccc(/C=C3\Oc4cc(OC)ccc4C3=O)c2)n1
inactive: DU-145 prostate 102% | K-562 leukemia 52.1% | MALME-3M melanoma 109% | MDA-MB-231 breast 67.9% | RXF 393 renal 114% | SF-268 CNS 109% | SF-295 CNS 121% | SF-539 CNS 106% | UACC-257 melanoma 91.7% | M14 melanoma 111% | HT29 colon 101% | SNB-75 CNS 78.4% | SNB-19 CNS 83.4% | U251 CNS 79.2% | PC-3 prostate 78.3% | SK-MEL-5 melanoma 98.5% | UACC-62 melanoma 79% | LOX IMVI melanoma 66.7% | SK-MEL-28 melanoma 119%

Oc1ccc(CN2CCC(N3CCOCC3)CC2)c2cccnc12
active: MALME-3M melanoma -0.979% | SF-295 CNS 5.68% | UACC-257 melanoma 7.47% | SK-MEL-5 melanoma -45.8%
inactive: DU-145 prostate 29.3% | K-562 leukemia 12.9% | MDA-MB-231 breast 31% | RXF 393 renal 13.1% | SF-268 CNS 32.3% | SF-539 CNS 13.6% | M14 melanoma 24.2% | HT29 colon 103% | SNB-75 CNS 32% | SNB-19 CNS 17.6% | U251 CNS 16.9% | PC-3 prostate 15.3% | UACC-62 melanoma 12.9% | LOX IMVI melanoma 15.2% | SK-MEL-28 melanoma 39.5%

COc1cccc(C(=O)NCCCNc2cc(-c3cn(-c4ccccc4)nc3-c3cccc(OC)c3)ccn2)c1
inactive: DU-145 prostate 65.8% | K-562 leukemia 22.8% | MALME-3M melanoma 51.7% | MDA-MB-231 breast 44% | RXF 393 renal 66.8% | SF-268 CNS 63.9% | SF-295 CNS 44% | SF-539 CNS 85.3% | UACC-257 melanoma 30% | M14 melanoma 34.4% | HT29 colon 27.7% | SNB-75 CNS 63.5% | SNB-19 CNS 65% | U251 CNS 39.7% | PC-3 prostate 27.4% | UACC-62 melanoma 26.2% | LOX IMVI melanoma 51.8% | SK-MEL-28 melanoma 65.7%
active: SK-MEL-5 melanoma 9.17%
